Laboratory results taken from PubChem BioAssay AID1069 (NMMLSC, 2008).
Unmarked numbers belong to inactive results. Calls of active or inactive are those of the source.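 The calls were made as follows: active = high combined rank on largest and smallest cell-count-weighted shift across three tests, rank score above 45, floors 50 and 25 (some results past the limit were not filed as active); inactive = the rest.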

Test: activators of LNCaP cell differentiation, retest, confirmation, side scatter shift, flow cytometry (AID 1069);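 also: LNCaP human prostate cancer cells in low-serum medium with charcoal-stripped FBS; percent of cells with raised granularity gated so DMSO controls show 10%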
Settings: 4 d, at 100 µM, active compounds read high

With `CN(CC(O)COc1ccc(OCC(O)CN(C)C2CCCCC2)cc1)C1CCCCC1` (stereo not drawn) the side scatter shift was 49.4% (active).
With `COc1ccc(N2CCN(CCCNC(=O)CC3Oc4ccc(C)cc4NC3=O)CC2)cc1` (stereo not drawn) the side scatter shift was 50% (active).
With `CN(C)CCCN1c2ccccc2CCc2ccc(Cl)cc21` the side scatter shift was 20.9% (active).
For `Cc1cccc(-c2nsc(SCC(=O)Nc3nccs3)n2)c1`, the side scatter shift was 68.1% (active).
For `Cc1cc(N2CCN(C)CC2)nc2ccc(NC(=O)c3ccc4c(c3)OCO4)cc12`, the side scatter shift was 71.9% (active).

Point of comparison: `COc1ccc(OC)c(N=Cc2c(O)[nH]c3ccccc23)c1`, side scatter shift 7.2%. Against it:
- Cc1ccc(-c2noc(CCC(=O)NCCCN3CCN(c4cccc(Cl)c4)CC3)n2)cc1 — higher, 31.8%
- COc1ccc(-c2coc3c(CN4CCCCC4)c(O)c(CN4CCCCC4)c(O)c3c2=O)cc1 — higher, 28.6%
- Cc1cc(=O)n2nc(N3CCCC(C(=O)NCCCN4CCc5ccccc5C4)C3)sc2n1 (stereo not drawn) — higher, 17.4%
- O=C(NCCCN1CCOCC1)c1cc2c(s1)CSC2 — higher, 13.1%
- O=C(NCCCN1CCN(c2ccccc2F)CC1)C1CCC(=O)N1C1CCCC1 (stereo not drawn) — lower, 5%
- CCc1ccc(-c2nc(CN3CCC(C(=O)NCc4ccccc4OC)CC3)c(C)o2)cc1 — higher, 12.2%
- CCOC(=O)C1=C(C)N=c2s/c(=C\c3ccncc3)c(=O)n2C1c1ccc2c(c1)OCO2 (stereo not drawn) — higher, 47.1%
- N#CC1=C(N)OC2=C(C(=O)CCC2)C1c1ccc(OC(=O)N2CCOCC2)cc1 (stereo not drawn) — higher, 7.8%
- CN(C(=O)c1ccccn1)c1nnc(-c2cccnc2)s1 — higher, 8.3%
- CN1CCN(CC(=O)Nc2ccc(Cl)cc2Cl)CC1 — higher, 23.1%
- CN1C(=O)c2ccc(S(=O)(=O)c3ccc(C(=O)O)cc3)cc2C1=O — the same, 7.2%
- CCCS(=O)(=O)N1CCCC(C(=O)NCCCN2CCN(c3cccc(Cl)c3)CC2)C1 (stereo not drawn) — higher, 17%
- COC(=O)Nc1sccc1C(=O)Nc1sccc1C(=O)OC — higher, 18.8%
- COc1ccc(S(=O)(=O)Nc2ccc(F)c(Cl)c2)cc1OC — higher, 44.4%
- CCOc1cccc(-c2nnc3n2N=C(c2cc(OC)ccc2OC)CS3)c1 — lower, 0%
- Cc1ccc(C)c2[nH]c(=O)c(CN(CCN3CCCC3)C(=O)Nc3cccc(Cl)c3)cc12 — higher, 20%
- COc1ccc(Nc2nc(N3CCCC3)c3ccccc3n2)cc1 — higher, 14%
